Results published in PubChem BioAssay (NCI).
The panel holds about 83,000 compounds, 20% with a hit somewhere; the sample as a whole holds those more often.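 How to read the values: 0–100, growth inhibition (40 = 60% inhibited); 0, no net growth; -100 to 0, cell death (-40 = 40% of starting cells died; -100 = all dead).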 Calls of active or inactive are those of the source.

The compounds below were run on MDA-MB-468 breast (assay: NCI-60 one-dose screen, 48 h (100 = growth as untreated, 0 = no growth, -100 = all killed)). Conditions: 10 µM unless noted.
Procedure: Growth inhibition of the MDA-MB-468 human Breast tumor cell line is measured as a screen for anti-cancer activity. Cells are grown in 96 well plates and exposed to the test compound for 48 hours. Compounds are tested at a single concentration, which is 10^-5 M for most compounds. The reported endpoint is percent growth (GI% or GIPRCNT), where numbers from 0 - 100% represent growth inhibition, and numbers from -100% - 0 represent cell death. For example, a value of 40 represents 60% growth inhibition. A value of 0 means no net growth occurred over the course of the experiment. A value of -40 indicates 40% of cells at the beginning of the experiment died by the end of the experiment. A value of -100 means all cells are dead at the end of the experiment.
NCI-60 Human Tumor Cell Lines Screen was performed using the standard one-dose NCI protocol, which is described in more detail at https://dtp.cancer.gov/discovery_development/nci-60/default.htm.
Compounds with GIPRCNT values below 10 were considered active. Activity score was based on GIPRCNT using the following formula: […]
Score is 0 for GIPRCNT values of 100 or above, 50 for GIPRCNT values of 0, and 100 for GIPRCNT values of -100.

Row | SMILES | growth
1 | CN1CCN(Cc2cc(NC(=O)c3cccc(C#Cc4cccc5[nH]nc(N)c45)c3)cc(C(F)(F)F)c2)CC1 | 10.8% (inactive)
2 | CCOC(=O)c1[nH]c(-c2ccc(Cl)cc2)cc1-c1cccnc1 | -1.1% (active)
3 | O=C(Nc1ccccc1O)c1ccc(CNC(=O)c2ccsc2Nc2ccnc(C(F)(F)F)c2)cc1 | -17.2% (active)
4 | CC1=C(C(=O)OCC2CCN(C(=O)OC(C)(C)C)CC2)[C@@H](c2cccc(C#N)c2)C2=C(CC(C)(C)CC2=O)N1 | 52.2% (inactive)
5 | COC(=O)/C=C1\Sc2cc(F)ccc2NC1=O | 99.8% (inactive)
6 | NNc1ccccc1C(=O)O | 102% (inactive)
7 | CC(=O)/C(=C\c1ccc(Cl)cc1)c1ccccc1 | 0.454% (active)
8 | COc1cc(C(=O)Nc2cc(O)c(C/C=C(\C)CCC=C(C)C)c(O)c2)cc2c1O[C@]1(C)CC[C@@H](O)C(C)(C)[C@H]1C2 | 3.89% (active)
9 | COc1ccc(-c2nc(N/N=C/c3cccc(O)c3)nc(N3CCOCC3)c2C#N)cc1 | 87.1% (inactive)
10 | O=c1cc(CSc2nnc(-c3ccc(F)cc3)o2)c2ccc3ccccc3c2o1 | 101% (inactive)
11 | CCN1CCN(S(=O)(=O)c2oc(-c3ccc(Cl)cc3)nc2C#N)CC1 | 24% (inactive)
12 | COc1ccc(/C=C/C(=O)C(CC2CCC2)C(=O)/C=C/c2ccc(OC)c(OC)c2)cc1OC | -22.2% (active)
13 | Cn1c(-c2ccccc2)cc(=O)cc1-c1ccccc1 | 68.7% (inactive)
14 | O=C(CSC1CCc2ccccc21)N/N=C/c1ccccc1O (stereo not given) | 33.9% (inactive)
15 | CCN(CC)CCC(CNc1c2ccc(Cl)cc2nc2ccc(OC)cc12)c1ccccc1 (stereo not given) | -87.1% (active)
16 | CCNC(=O)Oc1ccc(/C(=C(\C)c2ccc(Cl)cc2)c2ccc(OCCN3CCCCC3)cc2)cc1 | 56.5% (inactive)
17 | CC(Cc1cccc2ccccc12)C(N)=O (stereo not given) | 110% (inactive)
18 | NS(=O)(=O)c1ccc(CCn2c(SCC(=O)N/N=C/c3cccnc3)nc3ccccc3c2=O)cc1 | 92.9% (inactive)
19 | CCCCC[C@H](O)C/C=C1/C(=O)C=C[C@@H]1C/C=C\CCCC(=O)O | 67.4% (inactive)
20 | CCCCCCCCCCCCCCCCCC1OCC(COC(=O)O[C@]2(CC)C(=O)OCc3c2cc2n(c3=O)Cc3cc4ccccc4nc3-2)O1 (stereo not given in full) | 69.9% (inactive)

Row | SMILES | growth
21 | COc1ccc2[nH]c(-c3ccc(Cl)cc3)cc(=O)c2c1 | 99% (inactive)
22 | COC(=O)c1cc(=O)nc(N/N=C/c2ccccc2O)s1 | 98% (inactive)
23 | COc1cccc(/C=N/NC(=O)c2ccccc2Nc2ccnc(C(F)(F)F)c2)c1O | -19.6% (active)
24 | CCc1onc(-c2ccc(OC)cc2)c1-c1ccccc1OCCN(CC)CC | 80% (inactive)
25 | O=C(NNc1nc2cc(F)c(F)cc2n2cccc12)c1cnccn1 | 17.5% (inactive)
26 | O=C(c1ccccc1)C(Br)C(Br)c1cccc([N+](=O)[O-])c1 (stereo not given) | -66.4% (active)
27 | CCOC(=O)/C(=C\c1ccc(-c2ccccc2)cc1)C(C)=O | 95% (inactive)
28 | COc1ccc2nc3cc(Cl)ccc3c(NCCCNCCC(C)O)c2c1 (stereo not given) | -54% (active)
29 | O=C(NC(=S)Nc1ccc(Cl)cc1)c1ccccc1 | -37% (active)
30 | O=C(Cn1c[n+](CC(=O)c2ccc(-c3ccccc3)cc2)c2ccccc21)Nc1cccc2cccnc12 | -6.11% (active)
31 | Cn1cnc2nc(Cl)nc(Cl)c21 | 21.7% (inactive)
32 | COc1ccc(N2C(=O)/C(=C/C(Cl)=C/c3ccc([N+](=O)[O-])cc3)SC2=S)cc1 | -11.8% (active)
33 | O=C(CSc1nc2ccccc2c(=O)n1-c1ccccc1)Nc1ccc(C(=O)/C=C/c2ccc(Cl)cc2)cc1 | 121% (inactive)
34 | Cc1ccc2c(c1)C(=O)CCS2 | 111% (inactive)
35 | N#C/C(=C/c1ccc(O)c([N+](=O)[O-])c1)c1nc(-c2ccc([N+](=O)[O-])cc2)cs1 | 14.3% (inactive)
36 | Nc1nc(N)c2[nH]cnc2n1 | 69.9% (inactive)
37 | C=C1C(=O)O[C@H]2[C@H]1CC/C(COC(=O)N1CCC[C@H]1C(=O)Nc1ccc(OC)c(C(N)=O)c1O)=C\CC[C@@]1(C)O[C@@H]21 | -4.47% (active)
38 | COc1ccc(NC(=O)/C=C/c2ccc(NC(=O)N3CCCC3)cc2)cn1 | 116% (inactive)
39 | COc1cc2c(C#N)n3c(c2cc1OC)C(=O)C(c1ccccc1)Oc1ccccc1-3 (stereo not given) | 74.5% (inactive)
40 | N#CCc1ccc([N+](=O)[O-])cc1 | 96.8% (inactive)
